Consider 30 compounds from PubChem BioAssay (NCATS).

Results filed as inconclusive are left out. The source made the active and inactive calls. The call rests on the fitted dose curve; in most records, active means well fitted curve in the direction sought with a large enough effect; inconclusive means small, poorly fitted or top-dose-only effect, or another doubt; inactive means no such curve, though single readings can be large; an effect the other way counts as inactive or inconclusive.

Assay [1] addresses Glutathione peroxidase 1 (Homo sapiens) (UniProt P07203). Nature of the assay: Primary qHTS Assay for Inhibitors of Recombinant Selenoprotein Glutathione Peroxidase 1 (GPX1) (AID 1845191). Further: nearly all actives have a fitted effect of over 65% in size. Conditions: recombinant GPX1, GR-coupled NADPH fluorescence, 15 min; series mostly up to 48.8 µM. In short, it runs like this:
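GR-coupled assay: compounds preincubated 30 min at room temperature with GPX1, then reaction started with CHP; final 10 nM GPX1, 1 mM GSH, 0.5 mM CHP, 0.5 mM NADPH, 100 nM GR, 0.01% BSA, pH 7.5 Tris buffer. NADPH fluorescence (340/450 nm) read at 0 and 15 min.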

Assay [2] has as its target Phospholipid hydroperoxide glutathione peroxidase GPX4 (Homo sapiens) (UniProt P36969). Nature of the assay: Primary qHTS Assay for Inhibitors of Recombinant Selenoprotein Glutathione Peroxidase 4 (GPX4) (AID 1845192). Further: nearly all actives have a fitted effect of over 65% in size. Further: potency means the concentration at half of the fitted maximal effect. On activity change, negative = inhibition: on the % scale 0 is the no-effect control and ±100 the full control effect. To be noted: recombinant GPX4, GR-coupled NADPH fluorescence, 15 min; series mostly up to 50 µM. The method in brief: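 GR-coupled assay: recombinant GPX4 preincubated 30 min with compound at room temperature; final 200 nM GPX4, 1 mM GSH, 0.5 mM cumene hydroperoxide, 0.5 mM NADPH, 100 nM GR, 0.01% BSA, pH 7.5 Tris. NADPH fluorescence (340/450 nm) read at 0 and 15 min.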
A general note: In qHTS, concentration-response curves come from the screen itself.

Assay [3] addresses Luciferin 4-monooxygenase (Photinus pyralis) (UniProt P08659). Nature of the assay: Primary firefly luciferase (FLuc) qHTS assay for identification of artifact compounds. (AID 1845220). Further: nearly all actives have a fitted effect of over 60% in size.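 On activity change, negative = inhibition: plate controls were DMSO vehicle for no effect and no enzyme for full effect.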 Conditions: purified firefly luciferase, luminescence, 5 min; series mostly up to 54.1 µM. The method in brief: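 D-luciferin and ATP (10 uM each, final) in Tris acetate buffer pH 7.6 were incubated with compounds for 15 min at room temperature. The reaction was started with 10 nM Photinus pyralis luciferase and luminescence read after 5 min. Percent inhibition was fitted to a 4-parameter Hill equation.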

Assay [4] in a line: Primary fluorescence-based thiol-reactive (MSTI) qHTS assay for identification of artifact compounds. (AID 1845221). Further: nearly all actives have a fitted effect of over 65% in size. Further: potency means the concentration at half of the fitted maximal effect.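 On activity change, negative = thiol reactive: thiol-reactive compounds lower the probe fluorescence signal.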 Conditions: MSTI thiol-reactivity probe, 1 h; series mostly up to 53.8 µM. In short, it runs like this:
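One-hour, room-temperature, dark incubation of compound with 4 uM MSTI in PBS (pH 7.4, 2% DMSO) precedes a fluorescence read at 525 nm excitation, 598 nm emission; Hill-equation fitting yields concentration-response values.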

Phospholipid hydroperoxide glutathione peroxidase GPX4 (Homo sapiens), sequence (P36969 whole entry, looked up): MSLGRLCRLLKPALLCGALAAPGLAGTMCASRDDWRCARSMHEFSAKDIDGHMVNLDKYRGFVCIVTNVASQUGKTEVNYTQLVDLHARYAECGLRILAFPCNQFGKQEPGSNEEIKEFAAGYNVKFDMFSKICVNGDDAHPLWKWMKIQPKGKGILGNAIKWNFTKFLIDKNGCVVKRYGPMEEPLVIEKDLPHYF
Glutathione peroxidase 1 (Homo sapiens), sequence (P07203 whole entry, looked up): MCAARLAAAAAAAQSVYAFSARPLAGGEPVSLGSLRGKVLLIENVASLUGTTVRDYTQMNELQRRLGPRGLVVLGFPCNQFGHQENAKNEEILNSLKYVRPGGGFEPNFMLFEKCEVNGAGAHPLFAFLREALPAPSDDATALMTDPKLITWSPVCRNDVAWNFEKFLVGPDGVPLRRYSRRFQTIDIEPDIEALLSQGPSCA

With `CCCCC(F)(F)[C@@]1(O)CC[C@H]2[C@H](CC(=O)[C@@H]2CCCCCCC(=O)O)O1`, the Potency entry in assay [1], in assay [2], in assay [3] and in assay [4] was “inactive” throughout.

Turning to `O=C(CO)N1CCC(c2[nH]nc(-c3ccc(Cl)cc3)c2-c2ccncn2)CC1`, the Potency result in assay [1], in assay [2], in assay [3] and in assay [4] was “inactive” throughout.

In the case of `COc1ccc(-c2cc3nccn3c(Nc3ncccc3C(N)=O)n2)cc1OC`, the Potency entry in assay [1], in assay [2], in assay [3] and in assay [4] was “inactive” in each case.

In the case of `CN(C)CCCNC(=O)c1ccc(-c2cc(O)c3ncccc3c2)cc1`, the Potency result in assay [1], in assay [2] and in assay [3] was “inactive” in each case.

In the case of `Cc1cccc2c1CC[C@H](CN1CCC(c3c(Cl)cccc3Cl)CC1)C[C@@H]2O`, the Potency result in assay [1], in assay [2], in assay [3] and in assay [4] was “inactive” throughout.

With `COc1nc(C)cnc1NS(=O)(=O)c1cccnc1-c1ccc(-c2nnco2)cc1`, the Potency entry in assay [1], in assay [2] and in assay [3] was “inactive” in each case.

For the compound `Cc1ccc(S(=O)(=O)Nc2nc3ccccc3nc2Nc2ccc3nsnc3c2)cc1`, the Potency result in assay [1] and in assay [2] was “inactive” each time.

As to `c1ccc(-c2oc3ncnc(NC[C@@H]4CCCO4)c3c2-c2ccccc2)cc1`, the Potency result in assay [1], in assay [2], in assay [3] and in assay [4] was “inactive” throughout.

For the compound `CN(C)c1nc(Cc2ccc(NC(=O)c3ccc(C(F)(F)F)cc3)cc2)nc(N(C)C)c1CC(=O)O`, the Potency entry in assay [1], in assay [2], in assay [3] and in assay [4] was “inactive” each time.

With `CN1CCN(c2cccc(Nc3nc4c(-c5ccc(S(C)(=O)=O)cc5)cccn4n3)c2)CC1`, the Potency entry in assay [1], in assay [2] and in assay [3] was “inactive” throughout.

As for `CC[C@H](CC#N)OC(=O)N[C@@H](C)c1cccc(NC(=O)Nc2ccc(-c3cnco3)c(OC)c2)c1`, the Potency entry in assay [1], in assay [2], in assay [3] and in assay [4] was “inactive” throughout.

As for `CCN(CC)CCCCNc1nc2cc(Cl)c(Cl)cc2nc1-c1ccc(-c2cccs2)s1`, the Potency result in assay [1] was “inactive”. In addition, in assay [2], the Potency is 20.2 µM (active).

As for `CC1(COc2ccc3c(c2)ncn3-c2ccc3cccc(N4CCC(N)CC4)c3n2)COC1`, the Potency entry in assay [1], in assay [2], in assay [3] and in assay [4] was “inactive” in each case.

Consider `CN1CCc2c(n(Cc3ccc(C(=O)NO)cc3)c3ccccc23)C1`, for which the Potency entry in assay [1], in assay [2] and in assay [3] was “inactive” each time.

As for `NC(=O)c1ccc(N(C(N)=O)c2c(F)cccc2F)nc1-c1ccc(F)cc1F`, the Potency result in assay [1], in assay [2], in assay [3] and in assay [4] was “inactive” each time.

For `Nc1ncnc2c1c(-c1cccc(OCc3ccccc3)c1)cn2C1CC(CN2CCC2)C1` (stereo unspecified), the Potency entry in assay [1], in assay [2], in assay [3] and in assay [4] was “inactive” in each case.

Consider `Nc1[nH]nc2nnc(-c3c(-c4ccccc4)nn4ccccc34)cc12`, for which the Potency result in assay [1], in assay [2] and in assay [3] was “inactive” throughout.

In the case of `COc1ccc(CCC(=O)Nc2nc3ccc(Cl)cc3s2)cc1OC`, the Potency entry in assay [1], in assay [2], in assay [3] and in assay [4] was “inactive” throughout.

Consider `CNc1nc(Nc2ccc(C(=O)N3CCOCC3)cc2OC)ncc1Cl`, for which the Potency entry in assay [1], in assay [2], in assay [3] and in assay [4] was “inactive” in each case.

With `COC(=O)N1CCN(Cc2cccc(NC(=O)Nc3ccc(C)nc3)c2F)CC1`, the Potency result in assay [1], in assay [2], in assay [3] and in assay [4] was “inactive” throughout.

Regarding `Cc1cnc(CNC(=O)c2c(=O)c3ccc(N4CCCN(C)CC4)nc3n3c2sc2ccccc23)cn1`, the outcome in assay [1] was “inactive [at 9.52 µM]”. The activity change, negative = inhibition in assay [2] was -0.552% [at 9.73 µM] (inactive); in assay [3], 3.83% [at 11.6 µM] (inactive). For the same compound, in assay [4], the activity change, negative = thiol reactive is 18.4% [at 11.5 µM] (inactive).

Turning to `Cc1csc(-c2nnc(Nc3ccc(Oc4ncccc4-c4ccnc(N)n4)cc3)c3ccccc23)c1`, the Potency entry in assay [1], in assay [2], in assay [3] and in assay [4] was “inactive” each time.

As to `O=C(Nc1cccc(C(F)(F)F)c1)Nc1cc(S(=O)(=O)NC2CC2)ccc1-c1ccsc1`, the Potency result in assay [1], in assay [2], in assay [3] and in assay [4] was “inactive” in each case.

For the compound `NC(=O)c1noc([C@H](CCCC2CCCCC2)CC(=O)NO)n1`, the Potency entry in assay [1], in assay [2], in assay [3] and in assay [4] was “inactive” each time.

`Clc1ccc(C2(c3ccc(-c4cn[nH]c4)cc3)CCNCC2)cc1`: the Potency entry in assay [1], in assay [2], in assay [3] and in assay [4] was “inactive” each time.

As for `CCN(CCO)CCCOc1ccc2c(Nc3cc(CC(=O)Nc4cccc(F)c4)[nH]n3)ncnc2c1`, the Potency result in assay [1], in assay [2], in assay [3] and in assay [4] was “inactive” in each case.

For `C[C@H](c1ccc(F)cc1CCCC(=O)O)N(c1cc(F)ccc1F)S(=O)(=O)c1ccc(Cl)cc1`, the Potency result in assay [1], in assay [2], in assay [3] and in assay [4] was “inactive” in each case.

As for `O=C(O)CCNc1cc(N2CCc3ccccc3CC2)nc(-c2ccccn2)n1`, the Potency entry in assay [1], in assay [2], in assay [3] and in assay [4] was “inactive” throughout.

For the compound `CC(C)(O)CC(=O)NCCn1ccc2ncnc(Nc3ccc(Oc4cccc(C(F)(F)F)c4)c(Cl)c3)c21`, the Potency entry in assay [1], in assay [2], in assay [3] and in assay [4] was “inactive” each time.

On to `CCN1C[C@H](C)n2c(c(O)c3c(=O)n(Cc4ccc(F)c(Cl)c4)nc(C(=O)NC)c32)C1=O`, for which the Potency entry in assay [1], in assay [2] and in assay [3] was “inactive” each time. In assay [4], the Potency was 29.9 µM (active).
